Hit rate of the full screen: of about 220,000 compounds, about 830 (0.38%) were called active.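 Rule for the calls: active = compound inhibiting the enzyme by more than half at any dose during confirmatory dose-response retesting; inconclusive = strong single-dose inhibitors picked by rank but not retested; inactive = the rest.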 The list is a sample of the results. Measured potencies and affinities stand elsewhere.
Target: Leucine aminopeptidase (Plasmodium falciparum (isolate 3D7)) (UniProt Q8IL11)
Assay: P. falciparum M17LAP inhibitors, primary screen, biochemical, fluorogenic H-Leu-NHMec substrate, 1536-well (AID 1619);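 note: plate controls were full reaction with DMSO carrier for no effect and no enzyme background for full effect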
Conditions: recombinant M17LAP, H-Leu-NHMec fluorogenic kinetic assay; at 30 µM; stronger effect = higher value

Leucine aminopeptidase (Plasmodium falciparum (isolate 3D7)), sequence (Q8IL11 whole entry, looked up): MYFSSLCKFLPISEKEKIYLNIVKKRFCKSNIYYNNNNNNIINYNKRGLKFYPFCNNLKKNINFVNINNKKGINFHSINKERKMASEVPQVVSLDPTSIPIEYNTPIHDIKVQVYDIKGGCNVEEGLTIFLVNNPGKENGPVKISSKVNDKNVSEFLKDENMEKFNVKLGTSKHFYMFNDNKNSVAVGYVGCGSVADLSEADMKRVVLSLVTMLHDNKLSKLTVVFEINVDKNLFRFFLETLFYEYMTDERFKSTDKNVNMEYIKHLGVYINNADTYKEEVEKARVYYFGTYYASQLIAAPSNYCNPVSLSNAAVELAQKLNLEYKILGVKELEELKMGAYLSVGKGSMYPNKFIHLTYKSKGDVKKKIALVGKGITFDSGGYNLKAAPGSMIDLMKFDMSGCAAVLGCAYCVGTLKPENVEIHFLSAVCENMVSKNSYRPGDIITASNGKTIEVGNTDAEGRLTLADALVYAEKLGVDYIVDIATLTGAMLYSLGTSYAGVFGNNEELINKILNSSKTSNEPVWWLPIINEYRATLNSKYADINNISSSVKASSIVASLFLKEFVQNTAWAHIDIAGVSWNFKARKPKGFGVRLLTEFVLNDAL

inhibition, inactive:
Cc1ccc2cc(CN(CC3CCCO3)S(=O)(=O)c3cccc4nsnc34)c(=O)[nH]c2c1 (centres undefined) -1.29%
O=C(COC(=O)c1ccc[nH]c1=O)NCC1CCCO1 (centres undefined) -1.42%
Cc1ccc(S(=O)(=O)N2CCN(CC(=O)NC3CCCc4ccccc43)CC2)c(C)c1 (centres undefined) 5.05%
CC(NC(=O)C(C)N1C(=O)C2C3CC(C(Br)C3Br)C2C1=O)c1ccccc1 (centres undefined) 10.6%
C=CCOC(=O)C1=C(C)Nc2ncnn2C1c1cc(Br)ccc1F (centres undefined) -2.3%
Cc1ccc(CSc2nnc(SCC(=O)N/N=C/C=C/c3ccccc3[N+](=O)[O-])s2)cc1 5.78%
S=c1[nH]nc(-c2ccccn2)n1/N=C/c1ccco1 0.92%
CCOc1ccc(C(=O)CN2CCN(S(=O)(=O)c3ccc(F)cc3)CC2)cc1 26.6%
CCOc1ccc(C(=O)CN2CCN(S(=O)(=O)c3ccc(Br)cc3)CC2)cc1 41.1%
CC(C)[C@H](NS(=O)(=O)c1ccc2c(c1)OCCO2)C(=O)OCC(=O)Nc1ccccc1Cl 9.34%
CC(=O)Nc1ccc(NS(=O)(=O)c2cc([N+](=O)[O-])ccc2C)cc1 1.99%
Cc1ccc(C)c(NC(=O)c2ccccc2NS(=O)(=O)c2cc([N+](=O)[O-])ccc2C)c1 31.8%
CCN(CC)CCN(C(=O)c1ccc2c(c1)CCCC2)c1nc2ccc(F)cc2s1 -4.78%
c1ccc(CCNc2nc(-c3ccncc3)nc3ccccc23)cc1 11.8%
CCc1ccc(-c2csc(NC(=O)C3CCCO3)c2C(=O)OC(C)C)cc1 (centres undefined) 57.8%
COC(=O)c1c(-c2ccccc2)csc1NC(=O)c1ccco1 4.09%
COC(=O)c1sccc1NC(=O)C1CC=CCC1C(=O)O (centres undefined) 36.4%
CC(C)OC(=O)c1c(-c2ccc(C(C)C)cc2)csc1NC(=O)C1CCCO1 (centres undefined) 16.2%
CCOC(=O)c1c(-c2ccccc2)csc1NC(=O)C1CCCO1 (centres undefined) 17.1%
COC(=O)c1c(-c2cccc(C)c2)csc1NC(=O)C1CCCO1 (centres undefined) -0.44%
CCOC(=O)c1c(-c2ccc(OC)c(OC)c2)csc1NC(=O)C1CCCO1 (centres undefined) -3.98%
Cc1ccsc1C(=O)NNC(=O)C1CC=CCC1C(=O)O (centres undefined) 28%
COc1ccc(NC(=O)C2=C(C)NC(=O)NC2c2cccs2)c(OC)c1 (centres undefined) 2.25%
COc1ccc(OCC(=O)OC2CCCN(C)C2)cc1 (centres undefined) 3.48%
Cc1c(-c2ccc(Cl)cc2)oc(=O)c2c(N)n(-c3ccccc3)nc12 -7.58%
CCN(c1ccccc1)S(=O)(=O)c1cc(C(=O)OC(C)C(=O)Nc2ccc3c(c2)OCCO3)ccc1C (centres undefined) -0.98%
Cn1c(SCC(=O)NCCN2C(=O)CSC2=O)nnc1-c1ccccc1 -14.5%
Cc1cc(C)c(-c2c(O)c3cnn(-c4ccccc4)c3[nH]c2=O)c(C)c1 13.5%
Cc1ccc(CC(=O)N2CCOCC2)cc1 0.85%
Cc1ccc2ccccc2[n+]1CCCS(=O)(=O)[O-] 7.83%
CCOC(=O)c1c(-c2ccc(C)cc2)csc1NC(=O)C1CCCO1 (centres undefined) -4.23%
CCOC(=O)c1c(-c2cccc([N+](=O)[O-])c2)csc1NC(=O)C1CC1 -5.68%
COC(=O)c1c(-c2ccc(C)cc2)csc1NC(=S)NC(=O)c1ccc(F)cc1 -17.5%
CCOC(=O)c1c(-c2cccc([N+](=O)[O-])c2)csc1NC(=O)C1CCCCC1 -7.16%
COC(=O)c1c(-c2ccccc2)csc1NC(=O)C1CC=CCC1C(=O)O (centres undefined) 6.75%
CCOC(=O)c1c(-c2ccc(F)cc2)csc1NC(=O)C1CC=CCC1C(=O)O (centres undefined) 3.77%
Cc1nn(-c2ccccc2)c(N)c1C(O)(CSc1nccn1C)C(F)(F)F (centres undefined) -3.48%
CCC(CC)c1nnc(NC(=O)C2=NNC(=O)CC2)s1 -4.73%
COc1ccc(-c2cc(=O)n(-c3ccc([N+](=O)[O-])cc3)[nH]2)cc1 2.52%
Nn1cnc2sc3c(c2c1=O)CCC3 0.94%
CCC(=O)Nc1ccc2c(c1)C(=O)c1ccccc1C2=O -6.31%
COC(=O)N1[C@H](C)C=C[C@]1(Cc1ccccc1)C(=O)O 2.77%
COc1ccc(N2C(=O)/C(=C/c3ccc([N+](=O)[O-])cc3)C=C2c2ccccc2)cc1 -15.3%
CCOC(=O)c1ccc(Cl)c(NC(=O)c2ccc(-c3ccccc3)cc2)c1 -7.72%
COc1ccccc1Nc1nc(-c2c(C)nc3ncccn23)cs1 11.3%
COc1ccc(C2C(C#N)=C(N)OC3=C2C(=O)CC(C)(C)C3)cc1 (centres undefined) 7%
CCN=c1scc(C)n1/N=C/c1ccsc1 12.2%
CN=c1scc(C)n1/N=C/c1ccc(O)c(O)c1O 59%
CCCCN(CC)CCCNC(=O)c1cc2c(=O)n(C)c3ccccc3c2n1C -2.09%
O=C(O)CCN1C(=O)/C(=C\c2ccncc2)SC1=S 12.4%
C/C(=C1/SC(=S)N(CCC(=O)O)C1=O)c1ccc(O)cc1 52.2%
COc1ccc(C(=O)CCC(=O)O)cc1 2.45%
COc1ccc(/C=C2/SC(=S)N(CCC(=O)O)C2=O)cc1 38.8%
C=CCNC(=O)CCCc1ccccc1 11.4%
CC1CCCCN1C(=O)Cn1cnc2c1c(=O)n(C)c(=O)n2C (centres undefined) 0.19%
Cc1cc(-c2ccccc2)nc(Oc2cccc(C(F)(F)F)c2)c1S(C)(=O)=O -2.06%
COc1cccc(-n2nc3c(=S)[nH]nc(C)c3c2C)c1 -3.52%
O=C(O)COCC(=O)Nc1cc(C(F)(F)F)cc(C(F)(F)F)c1 -0.47%
COc1ccccc1NS(=O)(=O)c1ccc(NC(=O)c2ccncc2)cc1 -5.68%
COc1ccc(-c2cc(=O)c3c(O)c(OC)c(O)cc3o2)cc1 -3.88%
Cc1ccccc1-c1cc(=O)c2c(O)cccc2o1 -7.05%
COc1ccc(C2=NOC(C(=O)Nc3cc(C)on3)C2)cc1 (centres undefined) -16.7%
COC(=O)c1ccc(N2C(=O)CC(SCC(=O)Nc3ccc(OC)cc3)C2=O)cc1 (centres undefined) -6.08%
COc1ccccc1NC(=O)CSC1CC(=O)N(c2ccc3c(c2)OCO3)C1=O (centres undefined) 2.14%
COC(=O)[C@@]1(Cc2ccccc2)[C@H]2c3cc(C(=O)N4CCCC4)n(CCSCCO)c3C[C@H]2CN1C(=O)c1ccccc1 2.66%
CN(CCC#N)S(=O)(=O)c1ccc2[nH]cc(C(=O)NCCc3ccccc3)c(=O)c2c1 -16%
Cc1cc(Cl)ccc1C(=O)C1CCCN(C(=O)CCn2cnnn2)C1 (centres undefined) 5.92%
CCOc1ccccc1C1C(C#N)=C(N)Oc2n[nH]c(CC)c21 (centres undefined) 29.4%
CCCc1[nH]nc2c1C(c1ccccc1OCC)C(C#N)=C(N)O2 (centres undefined) 8.34%
CCOC(=O)N1CCC(N2C(=O)c3ccccc3C2Nc2ccc3c(c2)OCCO3)CC1 (centres undefined) -7.29%
CCn1c(-c2cc(-c3ccc(C)cc3)nc3ccccc23)n[nH]c1=S -3.9%
CCCCS(=O)(=O)N1CN(S(=O)(=O)CCCC)C2NC(=O)NC21 (centres undefined) 0.79%
CCCCc1cc(=O)oc2c(C)c(OCc3nn[nH]n3)ccc12 6.82%
CCCc1cc(=O)oc2c(C)c(OCc3nn[nH]n3)ccc12 -5.76%
O=C(NC1CCCCC1)c1ccccc1NC(=S)NC(=O)C1CC1 5.81%
S=C(Nc1ccccc1)Nc1ccccc1-n1cccc1 -5.63%
Cn1cnnc1SCC(=O)Nc1sccc1C#N -7.3%
Cc1csc(SCC(=O)Nc2sccc2C#N)n1 0.5%
Cn1cnnc1SCC(=O)Nc1sc2c(c1C#N)CCCCC2 11.7%
N#Cc1c(NC(=O)CSc2nc(N)cc(=O)[nH]2)sc2c1CCCCCC2 4.49%
Cc1nnc(SCC(=O)Nc2sc3c(c2C#N)CCCC3)[nH]c1=O 52.5%
Cc1ccnc(SCC(=O)Nc2sc3c(c2C#N)CCCC3)n1 2.01%
N#Cc1c(NC(=O)CSc2ncn(-c3ccccc3)n2)sc2c1CCCC2 9.47%
N#Cc1c(NC(=O)CSC2=NCCS2)sc2c1CCCC2 19.2%
O=C1CC(C(=O)NCc2ccccc2)C2(CCCC2)O1 (centres undefined) -0.86%
COc1ccc(C2C(C(=O)N3CCCCC3)c3ccccc3C(=O)N2C)cc1 (centres undefined) -0.86%
CCOC(=O)c1sc(NC(=O)CSc2nc(C)cc(C)n2)c(C#N)c1C -1.79%
CCOC(=O)c1sc(NC(=O)CSc2nc(C)cc(C)c2C#N)c(C#N)c1C -17.4%
Cc1ccc(OCC(=O)OC2CCS(=O)(=O)C2)cc1 (centres undefined) 1.23%
CN1C(=O)c2ccc(N3CCCC3)cc2C1=O 22.5%
CN(C)c1ccc2c(=O)[nH][nH]c(=O)c2c1 5.67%
O=C(Nc1ccc(Br)cc1Cl)NC1CC1 -4.66%
CC(CCc1ccccc1)NC(=O)c1cccs1 (centres undefined) -2.09%
Cc1ccc2c(CC(=O)N3CCN(S(=O)(=O)c4ccc5c(c4)OCCO5)CC3)coc2c1 -3.86%

From PubChem BioAssay AID1619 (SRMLSC, 2009)
